FGF22 binding: binders of recombinant human FGF22 by thermal shift | Q9HCT0 | AID 651658 | 1.5% of 340,000 active | activity (Tm shift, normalised), % at 9.99 µM | SYPRO orange fluorescence; percent of sucrose octasulfate shift, DMSO zero;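 active means mean Tm shift, scaled 0 neutral to 100 positive control, at about 1.3% or above, every replicate too, limit read from the data; inconclusive means no clear call, values can overlap the other calls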
ERAP1 HTS inh: inhibitors of human ERAP1 aminopeptidase | Q9NZ08 | recombinant ERAP1, Leu-AMC fluorescence, 60 min | inhibition, % at 10.7 µM | 0.15% of 340,000 active | AID 652197;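 active means mean replicate inhibition of at least 30%, or all replicates individually reaching that 30% level; inactive means mean below 30% and not every replicate reaching it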
AF4-AF9 inh: blocks AF4 peptide binding to human AF9; P42568; AlphaScreen, biotin-AF4 peptide binding to FLAG-AF9; inhibition, % at 10 µM; 0.47% of 350,000 active; AID 651704;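 active means every replicate reaching a set inhibition limit, whatever the replicate mean, cut at about 25% in these data; inconclusive means mean inhibition reaches that limit but some replicates miss it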
RAD52 inh: inhibitors of human RAD52 DNA annealing; P43351; recombinant RAD52 DNA annealing, FRET fluorescence; inhibition, % at 18.7 µM; 0.46% of 360,000 active; AID 651710;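 active means every replicate showing at least 50% inhibition; inconclusive means mean inhibition at least 50% but not in every replicate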
Target sequence (P43351 whole entry, looked up): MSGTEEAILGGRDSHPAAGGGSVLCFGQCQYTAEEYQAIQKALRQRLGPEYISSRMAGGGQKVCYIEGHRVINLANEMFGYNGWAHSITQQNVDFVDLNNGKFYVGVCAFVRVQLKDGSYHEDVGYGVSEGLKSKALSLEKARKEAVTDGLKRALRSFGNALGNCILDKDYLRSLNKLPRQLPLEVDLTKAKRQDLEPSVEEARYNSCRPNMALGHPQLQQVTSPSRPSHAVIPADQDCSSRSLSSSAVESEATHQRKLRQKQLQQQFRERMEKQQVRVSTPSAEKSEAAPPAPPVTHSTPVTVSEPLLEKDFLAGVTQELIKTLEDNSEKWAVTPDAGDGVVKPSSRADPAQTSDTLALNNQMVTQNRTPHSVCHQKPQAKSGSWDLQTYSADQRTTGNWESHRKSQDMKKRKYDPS
DENV2 CPE rescue: DENV2-induced cell death inhibition | CPE inhibition, % at 9.99 µM | DENV2-infected cells, cytopathic effect rescue, plate reader | AID 651640 | 1.7% of 350,000 active; in the data active means CPE inhibition above about 20%, passing the limit was not always enough; inconclusive means no clear call, values can overlap the other calls; tested in BHK-21 cells
Alpha interfer: AlphaScreen signal interference counter-screen hit; shares compounds with AF4-AF9 inh; AC50, µM (highest dose often 12 µM); signal luminescence; AID 720494; 45% of 530 active; cut-off not given, nearly all actives have AC50 up to about 14 µM
Numbers stand for hits; . = inactive; ? = inconclusive; / = not tested or not shown. Compounds with a hit are over-represented: about 4% of the library has one in this group of screens.

SMILES	FGF22 binding	ERAP1 HTS inh	AF4-AF9 inh	RAD52 inh	DENV2 CPE rescue	Alpha interfer
Oc1cc(NCCN2CCOCC2)cc2cccnc12	.	.	27	.	.	12µM
CCN1CCN(c2cc(C)c3cc(NC(=O)c4ccc(C)c(C)c4)ccc3n2)CC1	.	.	.	.	.	/
O=[N+]([O-])c1cc(/C=N/Nc2nc3ccccc3[nH]2)c(O)cc1O	.	.	41	.	.	1.6µM
CCC(=O)Nc1ccc2c(c1)C(=O)N(C)[C@@H]1CC[C@@H](CC(=O)O)O[C@@H]1CO2	.	.	.	.	.	/
O=C(CNCc1cccs1)Nc1ccc(N2CCCCCC2)cc1	.	.	42	.	.	13µM
CC(=O)OCCNc1cc(N2CCN(C)CC2)c2noc3c2c1C(=O)c1ccccc1-3	.	.	86	.	.	8.6µM
CCC1CCCCN1C(=O)CCc1nnc(Cc2c[nH]c3ccccc23)o1 (stereo not drawn)	.	.	.	.	/	/
COc1ccc(/C=C/C(=O)c2cc3c(cc2N)OCO3)cc1	43	.	38	.	.	.
CC(Oc1ccc(Br)cc1)C(=O)NC1CCN(Cc2ccccc2)CC1 (stereo not drawn)	/	.	.	.	?	/
COc1ccc2c3c([nH]c2c1)[C@@H](CO)N(C(=O)NC(C)C)CC31CCN(C(=O)c2cccnc2)CC1	.	.	.	.	.	/
CN(C)c1ccc(C(=O)OCC(=O)c2cccs2)cc1	.	.	.	.	.	/
COc1cccc(NC(=O)Nc2ccc3c(c2)OC[C@H](C)NC[C@H](C)[C@@H](OC)CN(C)C3=O)c1	.	.	.	.	.	/
O=C(C[C@@H]1CC[C@@H]2[C@H](COC[C@H](O)CN2C(=O)c2ccccc2)O1)Nc1ccccc1	.	/	/	/	.	/
COc1ccc(NS(=O)(=O)c2ccc(C)c(C(=O)N3CCN(Cc4cc(OC)ccc4OC)CC3)c2)cc1	.	.	35	.	.	.
Oc1ccc(O)c(C=NNC(=S)NC2CC3CC2C2C=CCC32)c1 (stereo not drawn)	.	.	35	.	.	12µM
Cc1[nH]n(-c2ccccc2)c(=O)c1N=Nc1c(O)cc(S(=O)(=O)N(C)C)c2ccccc12	.	/	50	.	.	.
Cc1nn(-c2ccccc2)c(Cl)c1/C=C1\C(=O)N(C)C(=S)N1C	.	.	40	.	.	.
O=C(NC1CCCCC1)C(c1cccs1)N(CCCN1CCOCC1)C(=O)c1ccc(-c2ccccc2)[nH]1 (stereo not drawn)	.	.	31	.	.	.
COc1cccc(-c2cnc3c(NC=O)cc(-c4ccccc4)cn23)c1	.	.	.	.	.	/
Cc1ccc(C(=O)NNC(=O)CSc2nc(N)cc(N)n2)cc1	.	.	.	.	?	/
CCN1/C(=C/C(C)=C/c2sc3ccccc3[n+]2CC)Sc2ccccc21	.	.	66	.	.	6.3µM
CC(=O)N(c1ccccc1C)C1CCCC1	.	.	.	.	.	/
Cc1ccccc1-c1cnc2c(c1)C(=O)N([C@@H](C)CO)C[C@H](C)[C@H](CN(C)C(=O)c1ccccc1)O2	.	/	/	/	.	/
Cc1c(N=C2C=CC(=O)c3ccccc32)c(=O)n(-c2ccccc2)n1C	.	.	35	.	/	.
COc1ccccc1Nc1c2c(nc3ccc(N)cc13)CCCC2	.	.	61	.	.	.
SMILES	FGF22 binding	ERAP1 HTS inh	AF4-AF9 inh	RAD52 inh	DENV2 CPE rescue	Alpha interfer
COc1ccc(NC2CCCN(Cc3cccc4cnccc34)C2)cc1OC (stereo not drawn)	.	.	26	.	.	.
Cc1[nH]c2ccccc2c1N=Nc1ccccc1F	44	.	41	.	.	8µM
COC(=O)[C@@H]1[C@@H](CO)[C@@H]2Cn3c(ccc(-c4ccccc4F)c3=O)[C@@H]2N1Cc1ccccc1	.	.	.	.	.	/
COc1ccccc1NC(=O)N[C@@H]1C=C[C@H](CC(=O)N[C@@H](C)c2ccccc2)O[C@@H]1CO	/	.	.	.	.	/
CCCC(=O)NC(c1ccc(OC)cc1)c1ccc2cccnc2c1O (stereo not drawn)	.	.	29	.	.	2.6µM
CO[C@@H]1CN(C)C(=O)c2ccc(NC(=O)C3CCCC3)cc2OC[C@H](C)N(C)C[C@@H]1C	.	.	.	.	.	/
